Screening data (PubChem)
Pol eta inh – qHTS for Inhibitors of Polymerase Eta. DNA polymerase eta (Homo sapiens), Q9Y253. recombinant Pol eta, fluorescent DNA replication assay. Potency, µM (highest dose often 114 µM), for inactives: top-dose activity change, negative = inhibition, actives largely listed as inhibitors. 1.2% of 390,000 active; note: potency is the fitted concentration of half-maximal effect; % is set by controls: 0 for no effect and ±100 for the full control effect
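Pol eta at 10 nM preincubated with compounds 15 min at room temperature; reaction started with fluorescent substrate (50 nM final) and read kinetically at 0 and 10 min.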
POLK inh – qHTS for Inhibitors of Polymerase Kappa. AID 588579, 2011. purified Pol kappa, fluorescent DNA synthesis assay, 10 min. Potency, µM (series often up to 107 µM), for inactives: at the highest dose activity, negative = inhibition, hits mostly inhibitors. 0.53% of 400,000 active. DNA polymerase kappa (Homo sapiens), Q9UBT6; note: potency is the fitted concentration of half-maximal effect; % is set by controls: 0 for no effect and ±100 for the full control effect
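50 nM final substrate added after 15 min RT preincubation of 10 nM Pol kappa with compound; fluorescence read at 0 and 10 min.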
WRN helicase inh – qHTS for Inhibitors of WRN Helicase. Bifunctional 3'-5' exonuclease/ATP-dependent helicase WRN (Homo sapiens), Q14191. 0.46% of 360,000 active. WRN helicase unwinding, fluorescent forked duplex, kinetic. Potency, µM (top dose mostly 114 µM), for the others: at the top dose activity change, negative = inhibition, hits mostly inhibitors; note: potency is the fitted concentration of half-maximal effect; % is set by controls: 0 for no effect and ±100 for the full control effect; nearly all actives have a fitted effect of over 55% in size
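Kinetic fluorescence helicase assay: unwinding of a quenched forked DNA duplex (100 nM final) with 2 mM ATP final raises red fluorescence (525/598 nm). Compounds sat 15 min at room temperature with 20 nM WRN beforehand.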
PI5P4K alpha inh – qHTS for Inhibitors of phosphatidylinositol 5-phosphate 4-kinase (PI5P4K). max response, %. 1.2% of 330,000 active. Phosphatidylinositol 5-phosphate 4-kinase type-2 alpha (Homo sapiens), P48426. AID 652105, 2013. PI5P4Kalpha enzyme, ADP-Glo luminescence, 60 min; hits give low values; active = max response of -50% or lower; inconclusive = between -30% and -50%; inactive = -30% or higher; note: value at the top dose of about 77 µM; % is set by controls: 0 for no effect and ±100 for the full control effect
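Single end-point luminescence (ADP-Glo) quantified ADP from PI5P4Kalpha turnover; ATP 5 microM final, 1 h at RT, 0.1% CHAPS and 0.28 mM EGTA in HEPES pH 7.4.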
Pol beta inh – qHTS Assay for Inhibitors of DNA Polymerase Beta; AID 485314, 2010; Potency, µM (doses to about 114 µM), for inactives: at the highest dose activity change, negative = inhibition, hits mostly inhibitors; 1.3% of 340,000 active; P06746; Pol beta primer extension/strand displacement, fluorescence kinetic; note: potency is the fitted concentration of half-maximal effect; % is set by controls: 0 for no effect and ±100 for the full control effect
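Homogeneous kinetic assay of primer extension and strand displacement by 10 nM Pol beta, preincubated 15 min at room temperature with compound before 50 nM substrate (final) was added. Read at 0 and 10 min; four-parameter Hill fit.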
POLI inh – qHTS for Inhibitors of Polymerase Iota; AID 588590, 2011; Potency, µM (highest dose often 115 µM), without a hit: top-dose activity, negative = inhibition, hits mostly inhibitors; DNA polymerase iota (Homo sapiens), Q9UNA4; Pol iota fluorescent replication assay, 10 min; 1% of 390,000 active; note: potency is the fitted concentration of half-maximal effect
Target sequence (Q9UNA4 whole entry, looked up): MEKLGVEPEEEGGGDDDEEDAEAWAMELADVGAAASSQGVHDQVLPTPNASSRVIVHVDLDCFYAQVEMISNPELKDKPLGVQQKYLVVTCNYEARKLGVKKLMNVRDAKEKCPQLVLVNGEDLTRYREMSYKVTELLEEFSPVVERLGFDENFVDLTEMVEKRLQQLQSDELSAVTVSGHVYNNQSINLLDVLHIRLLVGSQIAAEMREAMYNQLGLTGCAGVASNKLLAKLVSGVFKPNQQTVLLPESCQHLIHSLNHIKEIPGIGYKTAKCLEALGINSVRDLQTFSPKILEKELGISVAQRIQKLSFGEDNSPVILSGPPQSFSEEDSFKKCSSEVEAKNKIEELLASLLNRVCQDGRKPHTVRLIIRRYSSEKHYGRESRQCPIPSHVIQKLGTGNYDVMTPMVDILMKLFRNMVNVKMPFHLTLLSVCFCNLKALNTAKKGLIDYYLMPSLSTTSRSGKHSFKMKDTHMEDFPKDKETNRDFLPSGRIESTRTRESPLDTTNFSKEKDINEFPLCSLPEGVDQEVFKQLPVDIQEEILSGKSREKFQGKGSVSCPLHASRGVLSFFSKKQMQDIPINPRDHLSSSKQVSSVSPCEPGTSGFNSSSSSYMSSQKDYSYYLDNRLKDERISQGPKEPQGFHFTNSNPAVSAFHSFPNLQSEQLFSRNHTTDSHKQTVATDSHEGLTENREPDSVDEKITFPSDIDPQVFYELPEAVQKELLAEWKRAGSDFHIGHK
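Pol iota at 10 nM preincubated 15 min with compounds at room temperature; reaction started with fluorescent substrate, 50 nM final. Fluorescence read kinetically at 0 and 10 min; buffer-only wells as negative control.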
ADP-Glo counter – qHTS for Inhibitors of PI5P4K: ADP-Glo counter assay; shares compounds with PI5P4K alpha inh; ADP-Glo detection counter-screen, luciferase luminescence, no enzyme; Potency, µM (doses to about 76.9 µM), inactives show at the top dose activity change, negative = inhibition, actives largely listed as inhibitors; 1,100 tested, under 10 active
* marks the source's active call; other numbers are inactive results; u = inconclusive; x = no result shown; [ ] = another dose, or the depositor's remark. The list is not random: actives were taken first. Their share in the collection is about 2.8%. Unless noted, calls come from the whole dose curve; as a rule, active = well fitted curve in the direction sought with a large enough effect; inconclusive = small, poorly fitted or top-dose-only effect, or another doubt; inactive = no such curve, though single readings can be large; an effect the other way counts as inactive or inconclusive.

SMILES | Pol eta inh | POLK inh | WRN helicase inh | PI5P4K alpha inh | Pol beta inh | POLI inh | ADP-Glo counter
CC(=O)C1=C(c2ccc(Cl)c(Cl)c2)N(C(C)=O)n2cnnc2S1 | -21% | -3%[60.1 µM] | x | x | u | u | x
Cc1c(O)nc(SCC(=O)Nc2ccc3c4c(cccc24)CC3)n(-c2ccccc2)c1=O | -15% | -3% | -19% | -2 | u | 61% | x
Cc1nc2ccccc2nc1OCC(=O)NCc1ccc2c(c1)OCO2 | 6% | u | -22% | -62* | 26% | u | -14%
CC(NC(=O)Cn1ncc2c3ccccc3n(Cc3ccc(F)cc3)c2c1=O)c1ccccc1 (stereo unspecified) | -2% | -20% | x | x | 2% | 20% | x
CCC(=O)Oc1ccc(C(=O)Nc2cccc(C(=O)c3ccccc3)c2)cc1 | -16% | -8% | 0% | -67* | 0% | 1% | 3%
Cc1ccccc1NN=Nc1nc2c([nH]1)c(=O)n(C)c(=O)n2C | -2% | 4% | -26%[57.1 µM] | -16 | 14% | 28% | x
CC(C)CN(CCCNC(=O)c1cc(-c2cccs2)nc2ccccc12)CC(C)C | -9% | -6% | x | x | 44% | -6% | x
Cc1nc2ccc(NC3=NCCCCC3)cc2s1 | u | -15% | -7% | -55* | -12% | 9% | -10%
Oc1ccc(CNc2ccc(F)cc2)c2cccnc12 | 2% | -19% | u | -54* | 24% | 50% | 2%
CC(C)(C)C1=Nn2c(nnc2-c2n[nH]c3c2CCC3)SC1 | -5% | -1% | -3% | -61* | 9% | 6% | 1%
COc1ccc(CCNC(=O)c2cc3c(=O)n4ccccc4nc3n(Cc3ccco3)c2=N)cc1OC | u | 0% | -19% | 0 | -29% | 7% | x
CC(C)(NC(=O)c1ccccc1)c1nc2ccccc2s1 | 4% | -1% | -5% | -82* | x | -8% | -4%
Cc1ccc(-c2csc(Nc3ccc(S(N)(=O)=O)cc3)n2)o1 | -10% | -9% | -33% | -65* | -8% | 34% | 1%
O=C(NC1CCCCC1)C(c1ccnc2ccccc12)n1c(=O)c(-c2ccco2)nc2ccccc21 (stereo unspecified) | x | x | -6% | -78* | x | x | -5%
N#Cc1c(NC(=O)CSc2ncccn2)oc(-c2ccccc2)c1-c1ccccc1 | 10µM* | u | u | -58* | x | u | 6%
COc1ccc(/C=C/C(=O)c2cc(Br)ccc2O)cc1OC | -4% | -4% | -5% | -4 | 0% | 1% | x
Nc1nc(Nc2ccc(Cl)cc2)nc(NCc2ccco2)c1[N+](=O)[O-] | -24% | -4% | u | -54* | 28% | u | -2%
CC(C)Oc1cccc(C(=O)C2CCCN(Cc3cnc(N4CCOCC4)s3)C2)c1 (stereo unspecified) | -14% | -10% | 3% | 5 | 7% | 18% | x
COc1ccc2nc(Nc3sc4c(c3C(N)=O)CCCC4)sc2c1 | -12% | -27% | u | -70* | 17% | 6% | 1%
O=C(N/N=C\c1c(O)ccc2ccccc12)c1cncc(Br)c1 | -3% | -17% | -4% | -17 | 17% | 83% | x
Cc1ccc(NC2Sc3ccccc3NC2=O)cc1 (stereo unspecified) | -8% | 4% | 3% | -63* | 32% | 11% | -1%
O=C(NC(c1ccc(Cl)cc1)c1cc(Cl)c2cccnc2c1O)c1cccnc1 (stereo unspecified) | -14% | -1% | -7% | -63* | 1% | 32% | -9%
